# Publication PMC11062922 (Nature Chemical Biology, 2023)
# Read-outs that look alike come from different tables or passages of the source.
# Key:
# Set-up in all cases: species or system human, MV4-11 + K-562 + COLO205 + SK-N-BE2 + OVCAR-8
# [1] = test system: ACVR1B; settings: read-out: apparent Kd, n = 1
# [2] = test system: ACVR1; settings: read-out: apparent Kd; compound concentrations: 100 nM and 1000 nM (sheet 'Samples'), CATDS: 1.9559764953072701E-2; n = 1
# [3] = test system: ACVR2B; settings: read-out: apparent Kd; compound concentrations: 100 nM and 1000 nM (sheet 'Samples'), CATDS: 2.6273503134627601E-2; n = 1
# [4] = test system: BCR; settings: read-out: apparent Kd; compound concentrations: 100 nM and 1000 nM (sheet 'Samples'), CATDS: 2.1537689296735201E-2; n = 1
# [5] = test system: BMPR1B; settings: read-out: apparent Kd; compound concentrations: 100 nM and 1000 nM (sheet 'Samples'), CATDS: 2.4616373356857599E-2; n = 1
# [6] = test system: BRAF; settings: read-out: apparent Kd; compound concentrations: 100 nM and 1000 nM (sheet 'Samples'), CATDS: 1.9586867815954801E-2; n = 1
# [7] = test system: BUB1; settings: read-out: apparent Kd; compound concentrations: 100 nM and 1000 nM (sheet 'Samples'), CATDS: 2.2537896529622702E-2; n = 1
# [8] = test system: CIT; settings: read-out: apparent Kd, n = 1
# [9] = test system: CSNK1A1; settings: read-out: apparent Kd, compound concentrations: 100 nM and 1000 nM (sheet 'Samples'), n = 1
# [10] = test system: CSNK1D; settings: read-out: apparent Kd, n = 1
# [11] = test system: CSNK1E; settings: read-out: apparent Kd, n = 1
# [12] = test system: EPHA1; settings: read-out: apparent Kd; compound concentrations: 100 nM and 1000 nM (sheet 'Samples'), CATDS: 3.1864310867846697E-2; n = 1
# [13] = test system: FRK; settings: read-out: apparent Kd; compound concentrations: 100 nM and 1000 nM (sheet 'Samples'), CATDS: 4.4669706945154999E-2; n = 1
# [14] = test system: FYN; settings: read-out: apparent Kd; compound concentrations: 100 nM and 1000 nM (sheet 'Samples'), CATDS: 2.2205933689287499E-2; n = 1
# [15] = test system: MAPK14; settings: read-out: apparent Kd, n = 1
# [16] = test system: MAPK9; settings: read-out: apparent Kd, compound concentrations: 100 nM and 1000 nM (sheet 'Samples'), n = 1
# [17] = test system: MAPKAPK2; settings: read-out: apparent Kd, compound concentrations: 100 nM and 1000 nM (sheet 'Samples'), n = 1
# [18] = test system: PKN3; settings: read-out: apparent Kd, n = 1
# [19] = test system: PRKCI; settings: read-out: apparent Kd; compound concentrations: 100 nM and 1000 nM (sheet 'Samples'), CATDS: 3.04574994167322E-2; n = 1
# [20] = test system: PRKD2; settings: read-out: apparent Kd, n = 1
# [21] = test system: PTK6; settings: read-out: apparent Kd; compound concentrations: 100 nM and 1000 nM (sheet 'Samples'), CATDS: 3.9660106147075401E-2; n = 1
# [22] = test system: RET; settings: read-out: apparent Kd; compound concentrations: 100 nM and 1000 nM (sheet 'Samples'), CATDS: 0.10726511440353401; n = 1
# [23] = test system: RIPK2; settings: read-out: apparent Kd, n = 1
# [24] = test system: RIPK3; settings: read-out: apparent Kd; compound concentrations: 100 nM and 1000 nM (sheet 'Samples'), CATDS: 5.5820006344930999E-2; n = 1
# [25] = test system: RPS6KB1; settings: read-out: apparent Kd; compound concentrations: 100 nM and 1000 nM (sheet 'Samples'), CATDS: 1.9963914199749098E-2; n = 1
# [26] = test system: SIK2; settings: read-out: apparent Kd; compound concentrations: 100 nM and 1000 nM (sheet 'Samples'), CATDS: 2.1322969574131299E-2; n = 1
# [27] = test system: SIK3; settings: read-out: apparent Kd; compound concentrations: 100 nM and 1000 nM (sheet 'Samples'), CATDS: 2.2436255384138602E-2; n = 1
# [28] = test system: SLK; settings: read-out: apparent Kd; compound concentrations: 100 nM and 1000 nM (sheet 'Samples'), CATDS: 3.1142117408046201E-2; n = 1
# [29] = test system: STK10; settings: read-out: apparent Kd; compound concentrations: 100 nM and 1000 nM (sheet 'Samples'), CATDS: 2.2718990110139101E-2; n = 1
# [30] = test system: TGFBR1; settings: read-out: apparent Kd; compound concentrations: 100 nM and 1000 nM (sheet 'Samples'), CATDS: 5.82262421070339E-2; n = 1
# [31] = test system: TGFBR2; settings: read-out: apparent Kd, n = 1
# [32] = test system: TNIK; settings: read-out: apparent Kd; compound concentrations: 100 nM and 1000 nM (sheet 'Samples'), CATDS: 1.9385936597074001E-2; n = 1
# [33] = test system: T1, DJA1; settings: read-out: apparent Kd; compound concentrations: 100 nM and 1000 nM (sheet 'Samples'), CATDS: 6.7999729986940594E-2; n = 1
# T1 construct: gene DNAJA1
# [34] = test system: GAK; settings: read-out: apparent Kd; compound concentrations: 100 nM and 1000 nM (sheet 'Samples'), CATDS: 6.3982915513231806E-2; n = 1
# [35] = test system: MAPK10; settings: read-out: apparent Kd; compound concentrations: 100 nM and 1000 nM (sheet 'Samples'), CATDS: 7.0993589128773599E-2; n = 1
# [36] = test system: PRKCQ; settings: read-out: apparent Kd; compound concentrations: 100 nM and 1000 nM (sheet 'Samples'), CATDS: 6.9749841239759497E-2; n = 1
# [37] = test system: MAP4K2; settings: read-out: apparent Kd; compound concentrations:100 nM and 1000 nM (sheet 'Samples'); n = 1
# [38] = test system: PRKD3; settings: read-out: apparent Kd; compound concentrations:100 nM and 1000 nM (sheet 'Samples'); n = 1
# [39] = test system: TESK2; settings: read-out: apparent Kd; compound concentrations:100 nM and 1000 nM (sheet 'Samples'); n = 1
# [40] = compound concentrations:100 nM and 1000 nM (sheet 'Samples')
structure (smiles),measurement,setting,value
CC(C)(CN)c1nc(-c2ccc(Cl)c(O)c2)c(-c2ccncc2)[nH]1.O=C(O)C(F)(F)F [SB-477794-AAA],potency estimated from few doses,"[1]; compound concentrations: 100 nM and 1000 nM (sheet 'Samples'), CATDS: 5.2307110654739801E-2",55.4 nM
same,potency estimated from few doses,[2],1330 nM
same,potency estimated from few doses,[3],388 nM
same,potency estimated from few doses,[4],833 nM
same,potency estimated from few doses,[5],488 nM
same,potency estimated from few doses,[6],1320 nM
same,potency estimated from few doses,[7],687 nM
same,potency estimated from few doses,"[8]; compound concentrations: 100 nM and 1000 nM (sheet 'Samples'), CATDS: 2.75730146177765E-2",330 nM
same,potency estimated from few doses,[9]; CATDS: 2.3707563911338599E-2,562 nM
same,potency estimated from few doses,"[10]; compound concentrations: 100 nM and 1000 nM (sheet 'Samples'), CATDS: 4.2810001426460499E-2",92.5 nM
same,potency estimated from few doses,"[11]; compound concentrations: 100 nM and 1000 nM (sheet 'Samples'), CATDS: 3.2440470018423401E-2",199 nM
same,potency estimated from few doses,[12],210 nM
same,potency estimated from few doses,[13],82.8 nM
same,potency estimated from few doses,[14],730 nM
same,potency estimated from few doses,"[15]; compound concentrations: 100 nM and 1000 nM (sheet 'Samples'), CATDS: 3.89835717032921E-2",119 nM
same,potency estimated from few doses,[16]; CATDS: 1.8300020860960699E-2,2000 nM
same,potency estimated from few doses,[17]; CATDS: 2.4524702318677E-2,495 nM
same,potency estimated from few doses,"[18]; compound concentrations: 100 nM and 1000 nM (sheet 'Samples'), CATDS: 0.20654584562915099",2.21 nM
same,potency estimated from few doses,[19],241 nM
same,potency estimated from few doses,"[20]; compound concentrations: 100 nM and 1000 nM (sheet 'Samples'), CATDS: 2.0032181023514398E-2",1170 nM
same,potency estimated from few doses,[21],113 nM
same,potency estimated from few doses,[22],9.97 nM
same,potency estimated from few doses,"[23]; compound concentrations: 100 nM and 1000 nM (sheet 'Samples'), CATDS: 0.143338451264474",5.13 nM
same,potency estimated from few doses,[24],47.1 nM
same,potency estimated from few doses,[25],1200 nM
same,potency estimated from few doses,[26],871 nM
same,potency estimated from few doses,[27],699 nM
same,potency estimated from few doses,[28],225 nM
same,potency estimated from few doses,[29],665 nM
same,potency estimated from few doses,[30],42.5 nM
same,potency estimated from few doses,"[31]; compound concentrations: 100 nM and 1000 nM (sheet 'Samples'), CATDS: 8.8931452038097006E-2",15.4 nM
same,potency estimated from few doses,[32],1400 nM
Fc1ccc(-c2nn3ccccc3c2-c2ccncc2)cc1 [GW434756X],potency estimated from few doses,"[1]; compound concentrations: 100 nM and 1000 nM (sheet 'Samples'), CATDS: 6.8235886805588605E-2",1230 nM
same,potency estimated from few doses,"[8]; compound concentrations: 100 nM and 1000 nM (sheet 'Samples'), CATDS: 6.8145894715466407E-2",1230 nM
same,potency estimated from few doses,[9]; CATDS: 7.0903830983545899E-2,1120 nM
same,potency estimated from few doses,"[10]; compound concentrations: 100 nM and 1000 nM (sheet 'Samples'), CATDS: 0.180022890791455",233 nM
same,potency estimated from few doses,"[11]; compound concentrations: 100 nM and 1000 nM (sheet 'Samples'), CATDS: 9.3100036539018993E-2",644 nM
same,potency estimated from few doses,[33],1240 nM
same,potency estimated from few doses,[34],1440 nM
same,potency estimated from few doses,[35],1120 nM
same,potency estimated from few doses,"[15]; compound concentrations: 100 nM and 1000 nM (sheet 'Samples'), CATDS: 8.8352679979738905E-2",709 nM
same,potency estimated from few doses,[16]; CATDS: 6.4345745846517005E-2,1420 nM
same,potency estimated from few doses,[17]; CATDS: 0.114976727477382,449 nM
same,potency estimated from few doses,"[18]; compound concentrations: 100 nM and 1000 nM (sheet 'Samples'), CATDS: 6.6861054791119798E-2",1290 nM
same,potency estimated from few doses,[36],1160 nM
Cc1cccc(-c2nc(Nc3ccncc3)c3ccccc3n2)n1 [GW855857X],potency estimated from few doses,[1]; [40],0.502 nM
same,potency estimated from few doses,[8]; [40],1120 nM
same,potency estimated from few doses,[10]; [40],897 nM
same,potency estimated from few doses,[11]; [40],1190 nM
same,potency estimated from few doses,[37],1630 nM
same,potency estimated from few doses,[15]; [40],1470 nM
same,potency estimated from few doses,[18]; [40],75.5 nM
same,potency estimated from few doses,[20]; [40],3.39 nM
same,potency estimated from few doses,[38],6.73 nM
same,potency estimated from few doses,[23]; [40],590 nM
same,potency estimated from few doses,[39],1340 nM
same,potency estimated from few doses,[31]; [40],855 nM
